Where “and” joins values, the source holds several entries; their conditions need not be identical. Equal entries are not always repeated. The panel holds about 83,000 compounds, 20% with a hit somewhere; the sample as a whole holds those more often.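 Interpretation: 100, growth as untreated; towards 0, rising growth inhibition; 0, no net growth; 0 to -100, cell death. Compounds scoring below 10 were considered active.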 Calls of active or inactive are those of the source.

For the assay, the system named is HL-60(TB) leukemia. As to the kind of experiment: NCI-60 one-dose screen, 48 h (100 = growth as untreated, 0 = no growth, -100 = all killed). Particulars: 10 µM unless noted.
As for `O=S(=O)(NCCCNc1nccc(-c2c(-c3cccc(O)c3)nc3occn23)n1)c1ccc(F)cc1`, the growth is 72.3% (inactive).

On to `Cc1cc(Cl)ccc1Nc1nc(C(F)(F)F)ccc1C(=O)NCC(=O)N/N=C/c1c(Cl)cccc1Cl`, for which the growth is 48.7% (inactive).

For `COc1ccc(Nc2ccnc(N3CCN(c4ccnc5cc(Cl)ccc45)CC3)n2)cc1`, the growth was -16.8% (active).

Turning to `CCOC(=O)c1c(C)oc2ncnc(N3CCN(C(=S)Nc4ccccc4)CC3)c12`, the growth was 94.7% (inactive).

Take `O=C1c2c(O)ccc(O)c2C(=O)c2c(NCCNCCO)ccc(NCCNCCO)c21`: the growth is -28.5% (active) and -59.5% (active).

Regarding `COc1cccc(-c2nn(-c3ccccc3)cc2-c2ccnc(NCCCNC(=O)c3ccc(F)cc3)c2)c1`, the growth is 19.3% (inactive).

Regarding `COc1cc2c3c(c4c5ccccc5[nH]c4c2c(OC)c1OC)C(=O)N(CCN1CCOCC1)C3=O`, the growth was 69% (inactive).

On to `COc1ccc(-c2csc(NC(=O)CSc3nc(-c4ccccc4)cc(=O)[nH]3)n2)cc1`, for which the growth is 52.4% (inactive).

As to `COc1nc2c(cc1S(=O)(=O)c1ccccc1)CCc1c-2cnn1-c1ccccc1Cl`, the growth is 39.9% (inactive).

As for `CC1OC2CC(=O)OC2C2=C1C(=O)c1c(O)cccc1C2=O` (stereo not given), the growth was -47.8% (active).

With `CCOC(=O)c1cn2ncnc(Oc3ccc(NC(=O)NCCN4CCOCC4)c(Cl)c3)c2c1C`, the growth is 101% (inactive).

With `N=C1C(c2nc(-c3ccc(Br)cc3)cs2)=C(O)CN1Cc1cccnc1`, the growth is 72.4% (inactive).

With `O=C1C(Cl)=C(Nc2ccc3cn[nH]c3c2)C(=O)c2ccccc21`, the growth is -69.2% (active).

With `CC1=C[C@H]2c3c(c(O)c(O)c4oc5cc(O)cc(O)c5c(=O)c34)[C@H](c3cc(O)c(O)c4oc5cc(O)cc(O)c5c(=O)c34)[C@H]2C(C)(C)C1`, the growth is 2.23% (active) and -3.82% (active).

For the molecule `COc1cc(NC(=O)Nc2cnc(Nc3ccc(N4CCOCC4)cc3)nc2Oc2cccc(OC)c2)cc(OC)c1`, the growth was 22.8% (inactive).

As for `O=C(NNC(=O)c1ccc(-n2cc(-c3ccccc3)nn2)cc1)Nc1ccccc1`, the growth was 95.4% (inactive).

Turning to `O=C(CN1CCN(c2cc3c(cc2F)c(=O)c(C(=O)O)cn3C2CC2)CC1)Nc1ccc(Cl)cc1`, the growth was 89.5% (inactive) and 98.4% (inactive).

`CC(=O)c1c(-c2ccc(OC(F)(F)F)cc2)nc2ccccn12`: the growth was 115% (inactive).

Regarding `C[N+]1(CCC[N+]2(C)C[C@@H]3[C@H](C2)[C@@H]2C=C[C@H]3C2)CCOCC1` (stereo not given in full), the growth is 122% (inactive).

In the case of `C=C(C)[C@@H]1CC[C@]2(C(=O)NCC(=O)OC)CC[C@]3(C)[C@H](CC[C@@H]4[C@@]5(C)Cc6c([nH]c7ccccc67)C(C)(C)[C@@H]5CC[C@]43C)[C@@H]12`, the growth is 64.8% (inactive).

Regarding `COc1ccc(Cn2c(NCCCN(C)C)nc(=O)n(Cc3ccc(F)cc3)c2=O)cc1`, the growth is 95.7% (inactive).

With `CC1(C)CC[C@]2(c3nnc(-c4ccncc4)o3)CC[C@H]3C(=CC[C@H]4[C@@]3(C)CC[C@H]3C(C)(C)C(=O)CC[C@]43C)[C@@H]2C1`, the growth is 3% (active).

With `O=C(CCl)Nc1ccc2c(c1)C(=O)c1ccccc1C2=O`, the growth was 12.7% (inactive).

For `Cc1ncsc1CCO`, the growth is 99.9% (inactive) and 89.9% (inactive).

Turning to `CCCCN(CCCC)CC(O)CN(CC)CC` (stereo not given), the growth was 108% (inactive).

In the case of `Cc1[nH]c2ncnc(Oc3ccc(NC(=O)Nc4ccc(Cl)c(C(F)(F)F)c4)cc3)c2c1C`, the growth was 65.6% (inactive).

As for `COC1(OC)C2(Cl)C=C(c3ccccc3)C1(Cl)C(Cl)=C2Cl` (stereo not given), the growth is 83.7% (inactive).

As for `COC1=CC(=O)c2nc(Cl)ccc2C1=O`, the growth is -30.1% (active).

For the molecule `O=C(CCc1nnc2sc(COc3ccccc3)nn12)c1nc2ncccc2[nH]1`, the growth is 117% (inactive).

With `C1=C(N2CCCC2)CCC1`, the growth is 56.7% (inactive).

For `Cc1nc2cc(NC(=O)CN3CCN(CCN4C(=O)c5cccc6cccc(c56)C4=O)CC3)ccc2s1`, the growth is 63.9% (inactive).

Regarding `Clc1ccc(C2=NN(c3ccccc3)[C@H](c3cn(-c4ccccc4)nc3-c3ccccc3)C2)cc1`, the growth was 116% (inactive).

For `COc1ccc(/C=N/NC(=O)Cn2c(Cc3cccc4ccccc34)nc3ccccc32)cc1`, the growth was 93.2% (inactive).

Turning to `COc1ccc(/C=C/C(=O)c2ccc(OC)c(OC)c2)cc1O`, the growth is 81.5% (inactive).

For `COc1ccc(-c2nc3sc(-c4ccc(OC)cc4)c(-c4ccc(OC)cc4)n3c2/C=C/c2ccc(C(C)C)cc2)cc1`, the growth is 97% (inactive).

On to `COc1ccc(-c2c3c(N)c4c(nc3nc3c2c(C)nn3-c2ccccc2)CCCCC4)cc1`, for which the growth is 49.3% (inactive).

In the case of `N#CC1(Nc2ccc3c4c(cccc24)CC3)CCCCC1`, the growth is 72.2% (inactive).

Consider `COc1ncc(F)c(OC)n1`, for which the growth is 95.3% (inactive).

As for `c1ccc2c(c1)Oc1cccnc1-n1nccc1-2`, the growth was 101% (inactive).

With `Cc1ccc(OC(=O)c2ccc(Cl)cc2)cc1`, the growth was 124% (inactive).

Source of the values: PubChem BioAssay (NCI).
